Data on 37 compounds can be found in PubChem BioAssay (Tox21).

Values joined by “and” are separate entries in the source; they are usually repeats but may differ in a detail not shown here. Equal entries are not always repeated. Records with an inconclusive call do not appear. Where a structure was tested more than once in an assay, its records may differ in their call. Active and inactive are the calls of the source. The call rests on the fitted dose curve; in most records, active means well fitted cell-killing curve with a large enough effect in the repeat runs; inconclusive means weak or mixed curves, or effect the other way; inactive means no such curve, though single readings can be large or run the other way.
On the % scale 0 is the no-effect control and ±100 the full control effect; potency means the concentration at half of the fitted maximal effect.

This test can be described thus: qHTS assay for identifying genotoxic compounds that show differential cytotoxicity against isogenic chicken DT40 cell lines with known DNA damage response pathways - Rev3 mutant cell line (AID 743014). Further: nearly all actives have a fitted effect of over 55% in size. As to conditions: chicken DT40 Rev3-/- viability, CellTiter-Glo, 40 h; series mostly up to 68.4 µM; activity, negative = cytotoxicity: at the top concentration. (In qHTS, concentration-response curves come from the screen itself.)
As to `CC1(C)[C@H](C(=O)O[C@H](C#N)c2cccc(Oc3ccccc3)c2)[C@@H]1C=C(Br)Br`, the Potency result was “inactive and 48.6 µM (active)”.
As to `CCC1(C2=NCCN2)Cc2ccccc2O1` (configuration not stated), the Potency is 5.31 µM (active).
On to `C=C(Cl)Cl`, for which the “activity, negative = cytotoxicity” value was 1.35% [at 95 µM] (inactive).
Turning to `ClCc1ccccc1Cl`, the “activity, negative = cytotoxicity” value was 2.14% [at 95 µM] (inactive).
As for `CCC1(CCC(C)C)C(=O)NC(=O)NC1=O`, the “activity, negative = cytotoxicity” value was -16.9% (inactive).
On to `CCCN(CCC)c1c([N+](=O)[O-])cc(C(C)C)cc1[N+](=O)[O-]`, for which the “activity, negative = cytotoxicity” value is 2.56% (inactive).
In the case of `CCCCCCCCn1sccc1=O`, the Potency is 2.17 µM (active) and 719 nM (active).
Same read-out and setting: with `CC(C)(C)CC(C)(C)c1ccc(O)cc1` the figure was 11.9 µM (active) and 19.3 µM (active).
For `Nc1c(Br)cc(Br)c2c1C(=O)c1ccccc1C2=O`, the “activity, negative = cytotoxicity” value was 9.69% [at 31.4 µM] (inactive).
With `CC(Oc1cccc(Cl)c1)C(=O)O` (configuration not stated), the “activity, negative = cytotoxicity” value was 1.04% (inactive).
On to `N#CC(C#N)=Cc1ccc(O)c(O)c1`, for which the Potency is 26.6 µM (active).
Take `Clc1ccc2ccccc2c1`: the “activity, negative = cytotoxicity” value is 1.5% [at 95 µM] (inactive).
Take `CCOC(=O)c1cncn1C(C)c1ccccc1` (configuration not stated): the “activity, negative = cytotoxicity” value is -4.96% [at 31.4 µM] (inactive).
The same measure, in the same setting: then `Cc1cnc(C2=NC(C)(C(C)C)C(=O)N2)c(C(=O)O)c1` (configuration not stated), with -8.22% (inactive); and `Cc1nc(N(C)C)nc(OC(=O)N(C)C)c1C`, with -20.3% (inactive); and `CCCCCBr`, with 8.32% [at 95 µM] (inactive).
For `O=C(O)c1cc(Cl)ccc1Cl`, the “activity, negative = cytotoxicity” value was -0.45% (inactive).
Regarding `O=C(Cl)OCCOCCOC(=O)Cl`, the “activity, negative = cytotoxicity” value was 6.28% (inactive).
For the compound `CN(C)N`, the “activity, negative = cytotoxicity” value is -0.499% (inactive).
On to `C=CCOCC1CO1` (configuration not stated), for which the “activity, negative = cytotoxicity” value was -0.613% (inactive).
`C[CH2][Hg][S]c1ccccc1C(=O)O`: the Potency is 596 nM (active) and 137 nM (active).
`O=C(O)C(Cl)(Cl)Br`: the “activity, negative = cytotoxicity” value is 13.4% [at 95 µM] (inactive).
As to `CCC(C)(C)c1ccc(O)c(C(C)(C)CC)c1`, the Potency is 27.3 µM (active).
Take `CCC1(CC)C(=O)NC(=O)NC1=O`: the “activity, negative = cytotoxicity” value was -0.35% (inactive).
Consider `O=C(N[C@H]1CN2CCC1CC2)c1ccc2c(c1)OCCO2`, for which the “activity, negative = cytotoxicity” value is -12.8% (inactive).
For `O=C1CC[C@@]2(O)[C@H]3Cc4ccc(O)c5c4[C@@]2(CCN3CC2CC2)[C@H]1O5`, the “activity, negative = cytotoxicity” value was 0.131% (inactive).
With `O=CC=O`, the Potency entry is “inactive and 49.9 µM (active)”.
For `CCOP(=O)(O)C(N)=O`, the “activity, negative = cytotoxicity” value is -23.5% (inactive).
As for `COCc1cnc(C2=NC(C)(C(C)C)C(=O)N2)c(C(=O)O)c1` (configuration not stated), the “activity, negative = cytotoxicity” value is 10.1% (inactive).
Same read-out and setting: then `CC(Cl)C(=O)O` (configuration not stated), with -0.256% [at 95 µM] (inactive).
Regarding `CCCCOC(=O)CCC(=O)OCCCC`, the “activity, negative = cytotoxicity” value is -1.46% (inactive).
Turning to `O=C(NCNC(=O)NC1C(=O)NC(=O)N1CO)NC1C(=O)NC(=O)N1CO` (configuration not stated), the Potency result is “inactive”.
As to `CCCC[N+](CCCC)(CCCC)CCCC`, the Potency was 3.85 µM (active).
On the same count and under the same terms, with `O=C(O)COc1cc(Cl)c(Cl)cc1Cl` the entry was “inactive”.
Turning to `FC(F)OC(F)(F)C(F)Cl` (configuration not stated), the Potency result was “inactive”.
With `NNCCO`, the “activity, negative = cytotoxicity” value is -22.2% (inactive).
Consider `NP(N)(=O)NC(=O)c1ccc(F)cc1`, for which the “activity, negative = cytotoxicity” value is 4.94% (inactive).
